{"source": "PubChem BioAssay"}
{"experiment": "S6 kinase pathway phospho-S6 level changes – cell-based, A549, cytoblot, luminescence, serum-stimulated, primary screen (AID 1158);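 further: serum-stimulated A549 lung adenocarcinoma cells; signal is phosphorylated S6 detected by cytoblot immunostaining with HRP secondary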", "settings": "5 h, higher = more signal"}
{"compound": "CC(C)CON=C1C[C@@H](O)[C@@H](O)[C@@H]2[C@@H]3C(=O)N(c4ccc(F)cc4F)C(=O)[C@@H]3CC[C@H]12", "z-score": -0.0969}
{"compound": "C[C@@H](c1ccccc1)N1C(=O)[C@H]2[C@H]3[C@H](O)[C@H](O)CC(=NO[C@@H]4O[C@H](CO)[C@@H](O)[C@H](O)[C@H]4O)[C@@H]3CC[C@H]2C1=O", "z-score": -0.689}
{"compound": "CCOC(=O)[C@H](CC(C)C)NC(=O)CCC1CC(OC(=O)NCc2ccc3c(c2)OCO3)CC2(CCCC(COC(=O)NCC3CCCCC3)O2)O1", "note": "(stereo not given in full)", "z-score": 0.542}
{"compound": "O=C1[C@H]2[C@H]3[C@H](O)[C@H](O)CC(=NOC[C@@H](O)COCc4ccco4)[C@H]3CC[C@H]2C(=O)N1C[C@@H]1CCCO1", "z-score": -0.637}
{"compound": "CCOC(=O)NN=C1C[C@@H](O)[C@@H](O)[C@@H]2[C@@H]3C(=O)N([C@@H](C)c4ccccc4)C(=O)[C@@H]3CC[C@@H]12", "z-score": -0.25}
{"compound": "CC(CCN1CCCc2nc(C)c(C)cc21)=NOC(C)CN1CCCCc2nc(C)c(C)cc21", "note": "(stereo not given)", "z-score": -0.775}
{"compound": "CO[C@H]1COC(=O)[C@H](C)NC(=O)CC=C[C@@H](C)[C@H](OC)COC(=O)[C@@H](OCc2ccccc2)C=C[C@@H]1C", "z-score": -0.191}
{"compound": "COC(=O)[C@H](C)NC(=O)CCC1CC(OC(=O)NCCc2ccc(F)cc2)CC2(CCCC(COC(=O)NCc3cccc(C(F)(F)F)c3)O2)O1", "note": "(stereo not given in full)", "z-score": -0.416}
{"compound": "CCOC(=O)CCN1C(=O)[C@H]2[C@H]3[C@H](O)[C@H](O)CC(=NOCC(C)C)[C@H]3CC[C@H]2C1=O", "z-score": -0.0487}
{"compound": "CCOC(=O)NN=C1C[C@@H](O)[C@@H](O)[C@@H]2[C@@H]3C(=O)N([C@@H](C)c4ccccc4)C(=O)[C@@H]3CC[C@H]12", "z-score": -0.34}
